In PubChem BioAssay AID463173 (ICCB-Longwood Screening Facility, Harvard Medical School, 2010):
In all, about 52,000 compounds went through this assay and about 4,300 (8.3%) were called active. The sample as a whole holds a higher share of actives than the screen did. Unmarked numbers belong to inactive results. No stated cut-off is given here; in the data, active means survival mostly below about 52% (no sharp cut-off); inactive means mostly above about 56%.

system: DeltatarO mutant; test: S. aureus survival, RN4220 and DeltatarO strains – OD600, teichoic acid synthesis inhibitors, primary screen (AID 463173); settings: S. aureus RN4220 wild type/DeltatarO growth, OD600, 18 h, active compounds read low, screened at 18.75 µg/mL (by protocol)

SMILES | survival
CC(=O)Nc1c(C)nn(-c2ccccc2)c1N1CCC(C(=O)NCc2cccc(Cl)c2)CC1 | 84%
COc1cc(NS(=O)(=O)c2cc3[nH]c(=O)[nH]c3cc2C)cc(OC)c1OC | 37% (active)
Cc1ccc(-c2nc3ncccc3o2)cc1NC(=O)c1cccc(OCC(C)C)c1 | 42% (active)
Clc1ccccc1CN1CCN(Cc2ccco2)CC1 | 86%
CCCn1cnc2cc(NCc3ccc(OC)cc3OC)ccc21 | 64%
CCc1cccc(C)c1NC(=O)C(CC)n1ncn2c(cc3cc(C)ccc32)c1=O (centres undefined) | 86%
Cc1ccc(-n2nc3c(=O)n(CCCC(=O)NCc4ccccc4C)nc(C)c3c2C)cc1 | 120%
CCCc1nn2c(=O)cc(COC(=O)c3ccc(NC(=O)COc4ccc(F)cc4)cc3)nc2s1 | 37% (active)
O=C(Nc1ccc2oc(-c3cccnc3)nc2c1)c1ccc(-c2cccc(Cl)c2)o1 | 50%
COc1cccc(CNc2nc3ccccc3c3nc(-c4cccc(C)c4)nn23)c1 | 31% (active)
COc1cccc(CNC(=O)CSC2=Nc3ccccc3C3=NC(C(C)C)C(=O)N23)c1 (centres undefined) | 69%
CCOc1ccc(-n2c(=O)c3c(C)c(C)sc3n(CC(=O)N3CCC(C)CC3)c2=O)cc1 | 71%
O=C(Nc1cc(Cl)ccc1O)c1cc(-c2ccc3c(c2)OCO3)on1 | 58%
CC(=O)Nc1ccc(S(=O)(=O)N2CCC(C)CC2)cc1 | 96%
COc1ccc(OCC(O)Cn2c(C(C)C)nc3ccccc32)cc1 (centres undefined) | 88%
COc1ccc(NC(=O)c2ccco2)cc1NC(=O)c1cc(OC)c(OC)c(OC)c1 | 71%
O=C(CSc1ccc2ccccc2n1)Nc1nsc(-c2ccc(Cl)cc2)n1 | 57%
O=C(NCc1ccccc1)c1ccccc1C(=O)c1ncc[nH]1 | 91%
COc1ccc(C(=O)NCC(c2cccnc2)N2CCN(c3ccccc3OC)CC2)cc1 (centres undefined) | 77%
CCn1c(SC)nnc1C1CCCN1CC(=O)N1CCN(Cc2ccc3c(c2)OCO3)CC1 (centres undefined) | 79%
CCc1ccc(CNc2ccc3c(c2)ncn3C(C)(C)C)cc1 | -16% (active)
COC(=O)c1scc(-c2ccc(C)cc2)c1S(=O)(=O)N1CCN(c2ccc(OC)cc2)CC1 | 60%
CCC(C(=O)N1CCN(c2cc(Cl)ccc2C)CC1)n1nc(C)n2c(cc3occc32)c1=O (centres undefined) | 69%
CCOc1ccc(CNC(=O)CCn2c(=O)c3cccn3c3ccc(F)cc32)cc1 | 45% (active)

SMILES | survival
COc1ccccc1CNC(=O)c1ccc2c(c1)N(Cc1cc(C)ccc1C)C(=O)c1ccccc1S2 | 68%
COc1ccc(OCC(=O)N2CCC(c3nc4ccccc4s3)CC2)cc1 | 68%
CCN(CC)S(=O)(=O)c1ccc2oc(C(=O)N(C)Cc3ccccc3)c(C)c2c1 | 40% (active)
Nc1nonc1-c1nc2ccccc2n1CC(=O)Nc1ccc(F)cc1 | 169%
COc1ccc2oc(=O)c(C(=O)NCc3ccco3)cc2c1 | 100%
Cc1ccc(-c2noc(CCCC(=O)NCc3ccco3)n2)cc1 | 53%
COC(=O)c1sc(N2C(=O)c3oc4cc(C)c(C)cc4c(=O)c3C2c2ccccc2F)nc1C (centres undefined) | 70%
O=c1cc2nc(-c3ccccc3F)nc(SCc3ccc(Br)cc3)n2[nH]1 | 0% (active)
CSc1ccc(CCNC(=O)C2CCN(c3ncnc4c3nc3n4CCCCC3)CC2)cc1 | 79%
Cc1cc(N2CCC(C)CC2)nc2ccc(NC(=O)/C=C/c3cccc(Cl)c3)cc12 | 53% (active)
COc1ccc(NC(=O)c2ccc3c(c2)nnn3C2CCCC2)cc1Cl | 88%
COc1ccc(CNC(=O)CCc2c(C)nn(-c3ccc(N4CCCC4)nn3)c2C)c(OC)c1 | 75%
COc1ccccc1CNC(=O)c1ccc2c(c1)CCN2S(=O)(=O)c1ccccc1 | 43% (active)
Cc1cccc(N(CC(=O)NCCSCc2ccc(Cl)cc2)S(C)(=O)=O)c1C | 33% (active)
CCN(CC)c1ccc(-c2nc(-c3ccncc3)no2)cc1[N+](=O)[O-] | 79%
O=[N+]([O-])c1cc(-c2nc(-c3ccccc3)no2)ccc1N1CCCC1 | 63%
CCOc1ccc(NC(=O)C2CC(=O)N(c3ccc(C(C)C)cc3)C2)cc1 (centres undefined) | 91%
COc1ccc(NC(=O)Cn2cc(C(=O)c3ccc(C)c(C)c3)c(=O)c3cc(OC)ccc32)cc1 | 72%
CC(C)Cc1nn2c(=O)cc(COC(=O)c3cccc(NS(C)(=O)=O)c3)nc2s1 | 82%
CC1CCN(C(=O)c2ccc3nc(N4C(=O)CCC4=O)sc3c2)CC1 | 95%
Cc1ccc(Nc2cc(C)c(C#N)c3nc4ccccc4n23)c(C)c1 | 38% (active)
Cc1ccc(-n2ncc(C(=O)NCc3ccccc3C)c2-n2cccc2)cc1 | 74%
CCOC(=O)c1ccc(NC2=CC(c3ccc(F)cc3)N(c3ccc(C(=O)OCC)cc3)C2=O)cc1 (centres undefined) | 66%
Cc1nc2c(Cl)cc(Cl)cc2[nH]1 | 88%

SMILES | survival
CCOc1ccc(NC(=O)CCc2c(C)nc3c4c(C)cc(C)nc4nn3c2C)cc1 | 125%
COc1ccc(/C=C(\C#N)c2nc(-c3cc(Cl)ccc3OC)cs2)cc1 | 91%
CCc1ccc2occ(CC(=O)Nc3sc4c(c3C(=O)NCCOC)CCCC4)c2c1 | 77%
Cc1ccc(C)c(-n2c3nc(=O)[nH]c(=O)c-3cc3c(C)nn(-c4ccccc4)c32)c1 | 92%
CCCNC(=O)CCSc1nc(-c2ccc3c(c2)OCO3)cc(C(F)(F)F)n1 | 68%
O=C(Nc1cc(-c2nc3ccccc3o2)ccc1Cl)c1cccc2c(Cl)cccc12 | 56%
CCOc1ccc(C(CC(=O)Nc2ccc(C(=O)OC)cc2)N2Cc3ccccc3C2=O)cc1OC (centres undefined) | 73%
O=S(=O)(NCC(c1ccco1)S(=O)(=O)c1cccs1)c1ccc(F)c(C(F)(F)F)c1 (centres undefined) | 37% (active)
COc1cc(OC)cc(C(=O)Nc2cc(-c3nc4cc(Cl)ccc4o3)ccc2Cl)c1 | 71%
Cc1ccc2c(=O)cc(C(=O)Nc3ccc(S(=O)(=O)N(C)Cc4ccccc4)cc3)oc2c1C | 92%
COc1cccc(NC(=O)c2cc(CN3CCOCC3)on2)c1 | 88%
CCn1c(C(=O)NCCc2ccc(S(N)(=O)=O)cc2)cc2sc(Cl)cc21 | 71%
CCOCCc1nn2c(=O)cc(COC(=O)c3ccc(NC(=O)C4CCCCC4)cc3)nc2s1 | 70%
Cc1ccc(NC(=O)N2CC3CCCN3c3ccccc32)cc1Cl (centres undefined) | 62%
O=C1CC(c2ccccc2)Sc2nc3ccccc3n21 (centres undefined) | 66%
CC(CCc1ccccc1)NC(=O)Cn1ncc2c3ccccc3n(Cc3ccccc3)c2c1=O (centres undefined) | 81%
CN(C(=O)CSc1nc2ccc(NC(=O)COc3ccc(F)cc3)cc2s1)c1ccccc1 | 73%
Cc1ccc(C)c(N2CCN(C(=O)c3cc4c(=O)n(Cc5cccnc5)ccc4nc3C)CC2)c1 | 46% (active)
CCOc1cc(-c2nc(-c3ccc(-c4ccccc4)nc3OCC)no2)cc(OCC)c1OCC | 53%
Cc1csc2nc(COC(=O)c3cccc(NC(=O)COc4ccccc4Cl)c3)cc(=O)n12 | 88%
CCOc1ccc(-c2c(C)nn3c(C)c(C(=O)NCCc4ccccc4)cnc23)cc1OCC | 54%
CCOC(=O)c1ccc(N2C(=O)c3[nH]nc(-c4ccccc4)c3C2c2cccs2)cc1 (centres undefined) | 123%
Cc1ccc(CN2C(=O)C(O)(c3c(C)[nH]c4ccccc34)c3ccccc32)cc1 (centres undefined) | 101%
CCCN(C(=O)CCc1nc(-c2ccc(OC)cc2)no1)c1ccccc1F | 3% (active)

SMILES | survival
CC(C)(C)c1ccc(C2Sc3ccccc3NC3=C2C(=O)c2ccccc23)cc1 (centres undefined) | 98%
CCOC(=O)c1cc(S(=O)(=O)N2CCN(c3ccccc3OC)CC2)[nH]n1 | 122%
COC(=O)c1ccc2c(=O)n(CCCCCC(=O)N3CCN(c4cc(Cl)ccc4C)CC3)c(=O)[nH]c2c1 | 129%
CCOC(=O)c1cc2c(=O)n3ccccc3nc2n(CC2CCCO2)c1=NC(=O)c1ccc(OCC)cc1 (centres undefined) | 51%
COc1ccc(C(=O)Nc2nc(-c3nnn(-c4cc(OC)ccc4OC)c3C)ns2)cc1 | 109%
CC(=O)c1cccc(NC(=O)c2ccc(-n3c(C)nnc3C)cc2)c1 | 70%
CC(=O)N(Cc1cccnc1)Cc1cc2cc3c(cc2[nH]c1=O)OCCO3 | 84%
CCN(CC)C(=O)Cn1cc(SCC(=O)Nc2ccccc2C)c2ccccc21 | 74%
CCc1cccc(CC)c1NS(=O)(=O)c1ccc2c(c1)CCN2C(=O)C1CC1 | 90%
Cc1cccc(NC(=O)NCCn2c(=O)oc3ccc(C)cc32)c1 | 71%
CCOC(=O)c1[nH]c(C)c(CCC(=O)NCc2ccc(OC(C)C)cc2)c1C | 80%
CC1=C(c2ccc(C)c(C)c2)S(=O)(=O)N=C1N1CCC(C(=O)Nc2cccc(F)c2)CC1 | 79%
CCOc1ccc(NS(=O)(=O)c2ccc3[nH]cc(C(=O)NCc4ccccc4)c(=O)c3c2)cc1 | 79%
O=C(CSc1nc2ccccc2nc1Cc1ccc(Cl)cc1)N1CCN(c2ccccc2F)CC1 | 71%
Cc1ccc(-c2cc3nc(-c4ccccc4)cc(C(F)(F)F)n3n2)cc1 | 69%
COc1cc(C)c(Cl)cc1S(=O)(=O)NCCc1c(C)[nH]c2ccccc12 | 37% (active)
COc1ccc(S(=O)(=O)c2cn(CC(=O)Nc3cc(C)ccc3C)c3ccccc3c2=O)cc1 | 86%
COc1ccc(-c2nc(CSCC(=O)N3CCN(c4ccc(F)cc4)CC3)c(C)o2)cc1 | 57%
COc1ccc(OC)c(C2CC(=O)Nc3c2c(=O)n(C)c2ncnn32)c1 (centres undefined) | 166%
COc1cc(-c2nc(Cn3nnc(C(=O)Nc4ccccc4C)c3C)c(C)o2)cc(OC)c1OC | 58%
COc1cccc(-c2cc(C(F)(F)F)nc(-n3nc(C)c(Br)c3C)n2)c1 | 41% (active)
CN1C(=O)c2ccccc2Sc2ccc(NC(=O)NCc3cccc(Cl)c3)cc21 | 78%
